Data on 27 compounds can be found in PubChem BioAssay AID720697 (Broad Institute, 2013).

Entries with a potency or affinity are not part of this list. Records with an inconclusive call do not appear. Values without a mark were called inactive.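 The calls were made as follows: active = signal loss with fitted half-maximal concentration at or below twice the top valid tested dose in every test run; inconclusive = runs disagree, flat 30 to 70% signal loss, or poor fit; inactive = all runs flat, opposite direction, or potency beyond limit.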

The nature of the experiment: general mammalian cell viability loss – inhibitor set, cherry-pick, set 2, cytotoxicity control for miR-122 modulator project, dose response (AID 720697).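 Also: 0% = median of neutral control wells and -100% = MG132 positive control wells.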 Particulars: HEK293T viability, CellTiter-Glo luminescence, 48 h; series mostly up to 26 µM; activity change, negative = cytotoxicity: at the top concentration. For orientation: In ATP-based viability assays light output follows the ATP content of the culture.
Take `C[C@H]1CN([C@@H](C)CO)C(=O)c2cc(C#CC3CCCC3)cnc2O[C@H]1CN(C)C(=O)Cc1ccccn1`: the “activity change, negative = cytotoxicity” value is -5.5%.

As for `CCNC(=O)C[C@H]1CC[C@H]2[C@@H](COc3ccc(NC(=O)c4ccccc4)cc3C(=O)N2C)O1`, the “activity change, negative = cytotoxicity” value is 118%. Regarding `CC(C)Oc1ccc(C(CCN)C2CCCCC2)cc1` (configuration not stated), the “activity change, negative = cytotoxicity” value is -62.4%. Take `CN(C)CCNc1ncnc2c1sc1nc(-c3ccccc3)c3c(c12)CCCC3`: the “activity change, negative = cytotoxicity” value was -127%. Then `COc1ccccc1C#Cc1cnc2c(c1)C(=O)N([C@H](C)CO)C[C@H](C)[C@@H](CN(C)C(=O)c1ccc3c(c1)OCO3)O2`, with -27.6%; and `O=C(c1ccccc1)N1C[C@H]2[C@@H](c3ccccc31)[C@@H](CO)N2C(=O)CN1CCOCC1`, with 15.9%; and `O=C(Nc1ccccc1N1CCN(C(=O)c2ccc(Cl)cc2)CC1)c1cccnc1`, with 85.2%.

`CCN(CC)CCNc1nc(-c2ccccc2)nnc1C(F)(F)F`: the “activity change, negative = cytotoxicity” value is 76.1%.

Turning to `CN1C(=O)c2cc(NC(=O)Nc3ccccc3F)ccc2OC[C@@H]2O[C@@H](CC(=O)NCc3ccc(-c4ccccc4)cc3)CC[C@H]21`, the “activity change, negative = cytotoxicity” value is 129%.

Consider `Cc1cc(C(C)(C)C)cc(S(=O)(=O)NCCc2ccncc2)c1C`, for which the “activity change, negative = cytotoxicity” value is 101%. Turning to `COc1cccc(CNC(=O)C[C@@H]2CC[C@H]3[C@H](COc4ccc(NC(C)=O)cc4C(=O)N3C)O2)c1`, the “activity change, negative = cytotoxicity” value is 13.5%.

Turning to `COC(=O)c1c(N)nc(C)n1-c1ccc(OC)cc1`, the “activity change, negative = cytotoxicity” value was 55.2%.

Take `CNC(=O)C[C@@H]1CC[C@H]2[C@@H](COc3ccc(NC(=O)c4cccc(OC)c4)cc3C(=O)N2C)O1`: the “activity change, negative = cytotoxicity” value was 42.2% [at 23.5 µM]. Then `Cc1ccccc1-c1ccc([C@@H]2[C@H](CO)N3CCCCN(C(=O)Nc4cccc(F)c4)C[C@@H]23)cc1`, with 140%; and `CN1C(=O)c2cc(NS(=O)(=O)c3cccc(F)c3)ccc2OC[C@H]2O[C@@H](CC(=O)NCCN3CCCCC3)CC[C@H]21`, with 133% [at 23.5 µM]. On to `COc1ccc(NC(=O)Cn2nnc(C(=O)NCc3ccccc3OC)c2N)cc1Cl`, for which the “activity change, negative = cytotoxicity” value was 45.7%.

Take `COc1cccc(NC(=O)Nc2ccc3c(c2)C(=O)N(C)[C@@H]2CC[C@H](CC(=O)O)O[C@H]2CO3)c1`: the “activity change, negative = cytotoxicity” value is 90.2%. Consider `CC(=O)N=c1scc(-c2ccccc2)n1-c1cccc(O)c1`, for which the “activity change, negative = cytotoxicity” value was -11.9%.

As to `CN1C(=O)c2cc(NC(=O)c3ccccc3F)ccc2OC[C@H]2O[C@H](CC(=O)NCc3ccc4c(c3)OCO4)CC[C@@H]21`, the “activity change, negative = cytotoxicity” value is 52.3%.

In the case of `CCC(=O)N(C)C[C@H]1Oc2cc(C#Cc3ccccc3)ccc2S(=O)(=O)N([C@H](C)CO)C[C@H]1C`, the “activity change, negative = cytotoxicity” value is 43.2%. For `COCCNC(=O)C[C@H]1CC[C@@H]2[C@@H](COc3ccc(NS(=O)(=O)c4ccc(Cl)cc4)cc3C(=O)N2C)O1`, the “activity change, negative = cytotoxicity” value was -6.55%.

As to `CNC(=O)C[C@H]1CC[C@@H]2[C@H](COc3ccc(NS(=O)(=O)c4ccc(F)cc4)cc3C(=O)N2C)O1`, the “activity change, negative = cytotoxicity” value is -13.9%. Then `Cc1cc(C)cc(NC(=O)Nc2ccc3c(c2)C(=O)N(C)[C@@H]2CC[C@H](CC(=O)O)O[C@@H]2CO3)c1`, with -11.5%. Then `C[C@H]1CN([C@@H](C)CO)S(=O)(=O)c2ccc(C3=CCCC3)cc2O[C@H]1CN(C)Cc1cccnc1`, with -21.6%. For `CN1C(=O)c2cc(NS(=O)(=O)c3cccc(F)c3)ccc2OC[C@@H]2O[C@@H](CC(=O)O)CC[C@@H]21`, the “activity change, negative = cytotoxicity” value is 136% [at 23.5 µM]. For `CN1C(=O)c2cc(NS(=O)(=O)c3ccc(Cl)cc3)ccc2OC[C@H]2O[C@H](CC(=O)N3CCc4ccccc4C3)CC[C@@H]21`, the “activity change, negative = cytotoxicity” value is -27.9%.

In the case of `COc1ccc(C#Cc2ccc3c(c2)O[C@@H](CN(C)C(=O)CN2CCOCC2)[C@@H](C)CN([C@H](C)CO)S3(=O)=O)cc1`, the “activity change, negative = cytotoxicity” value was 107%.
